Consider 14 molecules from PubChem BioAssay (NCI).

Among the test systems are T-47D breast; BT-549 breast; MDA-MB-435 melanoma; SW-620 colon; MCF7 breast; HCT-116 colon; HCC-2998 colon; KM12 colon.
Holding throughout (test): NCI-60 one-dose screen, 48 h (100 = growth as untreated, 0 = no growth, -100 = all killed)
What all share (conditions): 10 µM unless noted

About 83,000 compounds went through this panel and 20% of them were active in at least one assay; those are over-represented in the sample as a whole.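 Single-dose data. Exposure time 48 hours. Values below 10 considered active.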 Values without a mark were called inactive. The source made the active and inactive calls.

Turning to `Nc1nc(SCc2cccc([N+](=O)[O-])c2)c2[nH]cnc2n1`, the growth with T-47D breast was 92.4%; in the assay with BT-549 breast it was 103%; in the assay on MDA-MB-435 melanoma, 104%; in the assay with SW-620 colon it was 107%; in the assay on MCF7 breast it was 88%; with HCT-116 colon, 101%. Further, the growth with HCC-2998 colon was 112%; in the assay on KM12 colon, 99.8%.
On to `FC(F)(F)c1ccc2c(c1)Sc1ccccc1N2`, for which the growth was 77.7% with T-47D breast; 93.3% in the assay on BT-549 breast; 97.1% with MDA-MB-435 melanoma; 100% with SW-620 colon; 95.4% with MCF7 breast; 100% in the assay on HCT-116 colon. Moreover, the figures for the growth with HCC-2998 colon and with KM12 colon were 102% and 95%, respectively.
Take `O=C(C[n+]1ccn(CC(OCc2ccc(Cl)cc2Cl)c2ccc(Cl)cc2Cl)c1)c1ccc(F)cc1` (configuration not stated): the growth was -71.6% (active) in the assay with T-47D breast; -94.9% (active) with BT-549 breast; -92.5% (active) in the assay with MDA-MB-435 melanoma; -89.9% (active) with SW-620 colon; -84% (active) in the assay with MCF7 breast; -97.1% (active) in the assay on HCT-116 colon. Further, the growth in the assay with HCC-2998 colon was -94.6% (active); with KM12 colon it was -89.1% (active).
On to `Clc1ccc(N2CCN(CCCN3CCN(c4cccc(Cl)c4)CC3)CC2)cc1`, for which the growth was 40.2% in the assay with T-47D breast; 29.4% in the assay on BT-549 breast; 62.4% in the assay on MDA-MB-435 melanoma; 66.5% in the assay with SW-620 colon; 44.6% in the assay on MCF7 breast; 36.6% with HCT-116 colon. Also, the growth in the assay with HCC-2998 colon is 66.8%; in the assay with KM12 colon, 59.5%.
In the case of `O=c1cc(-c2ccccc2)oc2cc(OCc3cn(Cc4ccc(F)cc4)nn3)cc(O)c12`, the growth in the assay with T-47D breast is 44.2% [100 µM]; in the assay with BT-549 breast it was 16.3% [100 µM]; in the assay on MDA-MB-435 melanoma it was 98.2% [100 µM]; in the assay on SW-620 colon, 102% [100 µM]; with MCF7 breast it was 65.7% [100 µM]; in the assay with HCT-116 colon, 48.5% [100 µM]. Also, the results for the growth in the assay on HCC-2998 colon and with KM12 colon were 100% [100 µM] and 99.4% [100 µM], respectively.
On to `CCN(CC)CCCC(C)Nc1c2ccc(C)cc2nc2ccc(OC)cc12` (configuration not stated), for which the growth was 70.7% with T-47D breast; 73% in the assay with BT-549 breast; 10.2% with MDA-MB-435 melanoma; -41.4% (active) in the assay on SW-620 colon; 4.31% (active) in the assay with MCF7 breast; 16.6% with HCT-116 colon. Besides, the growth in the assay on HCC-2998 colon is 34.9%; with KM12 colon, 16.4%.
With `CCOc1cc(NC(=O)c2ccccc2)c(OCC)cc1N`, the growth in the assay on T-47D breast is 101%; with BT-549 breast, 130%; in the assay on MDA-MB-435 melanoma it was 107%; in the assay on SW-620 colon, 109%; in the assay on MCF7 breast it was 108%; with HCT-116 colon, 118%. In addition, the growth with HCC-2998 colon was 112%; with KM12 colon it was 105%.
Consider `C=C(C)[C@@H]1CC[C@]2(C(=O)NCCNCCNCCN)CC[C@]3(C)[C@H](CC[C@@H]4[C@@]5(C)CCC(=O)C(C)(C)[C@@H]5CC[C@]43C)[C@@H]12`, for which the growth in the assay with T-47D breast is -4.36% [100 µM] (active); with BT-549 breast, 58.3% [100 µM]; in the assay with MDA-MB-435 melanoma, -49.9% [100 µM] (active); in the assay on SW-620 colon it was -76.7% [100 µM] (active); in the assay with MCF7 breast, -58% [100 µM] (active); in the assay on HCT-116 colon it was -80.7% [100 µM] (active). For the same molecule, the results for the growth in the assay on HCC-2998 colon and in the assay on KM12 colon were -90% [100 µM] (active) and -81.9% [100 µM] (active), respectively.
For `CCOC(=O)c1ccc2nc(-c3c(C)nn(-c4ccccc4)c3N3CCOCC3)[nH]c2c1`, the growth in the assay with T-47D breast is 73%; with BT-549 breast it was 93.4%; with MDA-MB-435 melanoma it was 99.4%; with SW-620 colon, 97.3%; with MCF7 breast it was 88.6%; in the assay with HCT-116 colon, 93.2%. In addition, the growth in the assay on HCC-2998 colon was 95.9%; in the assay with KM12 colon it was 96.9%.
Consider `COc1cc2c(O)n(CCCN3CCOCC3)c3c4cnc5cccc(c(=O)c3c2cc1OC)c54`, for which the growth with T-47D breast was 18.6%; in the assay on BT-549 breast, 57.9%; in the assay with MDA-MB-435 melanoma, 47.2%; with SW-620 colon, 34.9%; in the assay on MCF7 breast it was 14.5%; in the assay with HCT-116 colon, 27.9%. Also, the growth with HCC-2998 colon is 59.2%; in the assay on KM12 colon, 46.3%.
In the case of `CCN(CC)CCS(=O)(=O)CCNc1ccnc2cc(Cl)ccc12`, the growth with T-47D breast was 43.4%; in the assay on BT-549 breast it was -0.495% (active); in the assay on MDA-MB-435 melanoma, 3.99% (active); in the assay on SW-620 colon, 7.17% (active); in the assay with MCF7 breast it was 26.9%; in the assay with HCT-116 colon, 6.59% (active). Also, the growth in the assay on HCC-2998 colon was -13.5% (active); with KM12 colon it was -24.5% (active).
With `CCCCN(CCCC)CC(O)c1ccc(OCc2ccccc2)c2ccccc12` (configuration not stated), the growth was 87.5% in the assay on T-47D breast; 111% in the assay on BT-549 breast; 51.2% in the assay with MDA-MB-435 melanoma; 72.6% with SW-620 colon; 95.7% in the assay on MCF7 breast; 53.5% in the assay with HCT-116 colon. The figures for the growth with HCC-2998 colon and with KM12 colon were 70% and 74.2%, respectively.
As to `COc1cc2c(cc1OCCCCCOc1ccc(-n3c(C)nc4ccccc4c3=O)cc1)N=C[C@@H]1CCCN1C2=O`, the growth in the assay on T-47D breast is -7.89% (active); with BT-549 breast, -89.2% (active); in the assay with MDA-MB-435 melanoma, -58.1% (active); in the assay on SW-620 colon, -13.8% (active); in the assay on MCF7 breast, -53.6% (active); in the assay on HCT-116 colon it was 0.749% (active). Moreover, the growth in the assay with HCC-2998 colon is -61.7% (active); with KM12 colon it was -45.7% (active).
For `CC(C)CCSc1nc(N)nc2nc[nH]c12`, the growth is 89.1% with T-47D breast; 140% in the assay on BT-549 breast; 116% with MDA-MB-435 melanoma; 113% in the assay with SW-620 colon; 96.1% with MCF7 breast; 92.9% with HCT-116 colon. Moreover, the figures for the growth in the assay with HCC-2998 colon and in the assay with KM12 colon were 101% and 92.6%, respectively.
